# DT40 TDP1 no CPT: qHTS for Inhibitors of human tyrosyl-DNA phosphodiesterase 1 (TDP1): qHTS in cells in absence of CPT; DT40 Tdp1-/- hTDP1 cells, no CPT, ATP luminescence, 48 h; Potency, µM (highest dose often 46.2 µM), inactives show at the top dose activity change, negative = growth inhibition, most hits filed as inhibitors; 420,000 compounds, 15% hits; AID 686978, 2013; note: potency is the fitted concentration of half-maximal effect; % is set by controls: 0 for no effect and ±100 for the full control effect; nearly all actives have a fitted effect of over 55% in size
#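 Chicken DT40 Tdp1-/- cells stably complemented with human TDP1 were seeded at 400 cells/well with DMSO in place of 20 nM camptothecin. After compound pinning, cells grew at least 48 hr at 37 °C; viability read by CellTiter-Glo luminescence.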
# TGFb SMAD3 inh: TGF-b pathway inhibition; HepG2 CAGA-GFP TGF-b/SMAD3 reporter, GFP fluorescence, 18 h; TGF-beta stimulated, 500 pg/mL final; Potency, µM (series often up to 46.1 µM), for the others: at the top dose activity, negative = inhibition, most hits filed as inhibitors; 410,000 compounds, 1.2% hits; AID 588855; note: potency is the fitted concentration of half-maximal effect; % is set by controls: 0 for no effect and ±100 for the full control effect; nearly all actives have a fitted effect of over 65% in size
#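 Per well, imaged GFP fluorescence of HEPG2 CAGA-GFP cells gives the signal; cells get compound, then TGF-beta (500 pg/mL final), 18 h at 37 degrees C; %Activity versus -TGF-beta and +DMSO controls.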
# TDP1 block: blocks human tyrosyl-DNA phosphodiesterase 1. recombinant TDP1, AlphaScreen DNA substrate cleavage. Potency, µM (titrated, usually from 130 µM), without a hit: top-dose activity change, negative = inhibition, usual class: inhibitors. 350,000 compounds, 0.28% hits. AID 485290; note: potency is the fitted concentration of half-maximal effect; % is set by controls: 0 for no effect and ±100 for the full control effect; nearly all actives have a fitted effect of over 40% in size
# Target sequence (Q9NUW8 whole entry, looked up): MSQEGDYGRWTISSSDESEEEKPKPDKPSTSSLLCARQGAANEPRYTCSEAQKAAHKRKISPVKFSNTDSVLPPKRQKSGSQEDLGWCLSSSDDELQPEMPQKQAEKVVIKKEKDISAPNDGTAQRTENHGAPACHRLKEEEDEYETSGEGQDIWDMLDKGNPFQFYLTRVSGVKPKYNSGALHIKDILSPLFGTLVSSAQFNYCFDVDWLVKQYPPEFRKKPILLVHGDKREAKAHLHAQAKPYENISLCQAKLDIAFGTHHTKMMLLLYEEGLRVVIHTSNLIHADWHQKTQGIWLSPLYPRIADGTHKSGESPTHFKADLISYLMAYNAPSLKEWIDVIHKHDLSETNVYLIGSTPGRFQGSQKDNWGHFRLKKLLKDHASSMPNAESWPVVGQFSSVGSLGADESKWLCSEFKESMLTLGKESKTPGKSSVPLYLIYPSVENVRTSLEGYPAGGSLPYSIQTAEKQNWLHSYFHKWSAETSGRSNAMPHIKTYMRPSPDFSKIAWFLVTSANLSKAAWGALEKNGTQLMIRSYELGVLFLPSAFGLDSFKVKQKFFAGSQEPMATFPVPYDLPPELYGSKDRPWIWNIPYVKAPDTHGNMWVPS
#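 Tdp1 1 nM final; 15 min RT w/ cpd; substrate 15 nM, 5 min; beads 10 ug/ml, 10 min; AlphaScreen read. Neg ctrl: no enzyme.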
# TDP1 cell CPT: growth inhibition of DT40 Tdp1-/-;hTDP1 cells with camptothecin (screen for TDP1 inhibitors) | chicken DT40 Tdp1-/-;hTDP1 cells + 20 nM CPT, ATP luminescence, 48 h | 420,000 compounds, 12% hits | Potency, µM (highest dose often 46.2 µM), inactives show at the top dose activity change, negative = growth inhibition, most hits filed as inhibitors; note: potency is the fitted concentration of half-maximal effect; % is set by controls: 0 for no effect and ±100 for the full control effect; nearly all actives have a fitted effect of over 55% in size
#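 Chicken DT40 Tdp1-/- cells stably complemented with human TDP1 were seeded at 400 cells/well in medium containing 20 nM camptothecin, exposed to pin-transferred compounds, and grown at 37 °C for at least 48 hr. Viability was read as ATP luminescence.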
# HepG2 tox-1: counter-screen for TGF-b inhibitors: cytotoxicity in HepG2 cells | Potency, µM (top dose mostly 46.1 µM), inactives show at the top dose activity change, negative = cytotoxicity, actives largely listed as cytotoxic | AID 588856 | HepG2 CAGA-GFP viability, ATP luminescence, 18 h | 410,000 compounds, 0.76% hits; note: potency is the fitted concentration of half-maximal effect
#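 HepG2 CAGA-GFP cells (1000/well, DMEM with 1% FBS) received compound, then TGF-beta at 500 pg/mL final, and were incubated 18 hours at 37 degrees C. Viability was read by CellTiter-Glo luminescence. Media-only wells were set as complete cell-killing and DMSO as no toxicity.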
# IL1B secr inh: inflammasome signaling inhibition, IL-1 beta readout; THP-1 LPS/ATP IL-1B secretion, AlphaLISA, 16 h; stronger effect = lower value; activity change, % at 57.5 µM; 360,000 compounds, 4.7% hits; AID 743279; in the data active = activity change below about -50%; inconclusive = mostly about -30% to -49%; note: % is set by controls: 0 for no effect and ±100 for the full control effect
#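 Secreted IL-1B measured by AlphaLISA bead assay after 16 h compound exposure of THP-1 cells; compounds (final up to 57.5 uM) added 1 h before LPS (250 ng/mL) and ATP (1.25 mM) stimulation; lower signal means less secretion.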
# TGFb CAGA inh: confirmation of TGF-b signaling inhibitors in HepG2 reporter cells | shares compounds with TGFb SMAD3 inh | HepG2 CAGA-GFP TGF-b reporter, GFP fluorescence, 18 h; cells stimulated with TGF-beta, 500 pg/mL | Potency, µM (doses to about 46.1 µM), without a hit: top-dose activity, negative = inhibition, actives largely listed as inhibitors | 1,600 compounds, 63% hits | AID 720534; note: potency is the fitted concentration of half-maximal effect; % is set by controls: 0 for no effect and ±100 for the full control effect; nearly all actives have a fitted effect of over 65% in size
# HepG2 tox-2: toxic to HepG2 cells in TGF-b counterscreen. shares compounds with TGFb SMAD3 inh. HepG2 CAGA-GFP viability, ATP luminescence, 18 h; cells stimulated with TGF-beta, 500 pg/mL. Potency, µM (titrated, usually from 46.1 µM), without a hit: at the top dose activity, negative = cytotoxicity, actives largely listed as inhibitors. 1,600 compounds, 27% hits; note: potency is the fitted concentration of half-maximal effect; % is set by controls: 0 for no effect and ±100 for the full control effect; nearly all actives have a fitted effect of over 70% in size
# CCL64 TGFb inh: blocks TGF-b signaling in CCL64 reporter cells; CCL64 CAGA-GFP reporter, TGF-b stimulated, GFP fluorescence, 18 h; AID 720536; 1,600 compounds, 41% hits; shares compounds with TGFb SMAD3 inh; Potency, µM (titrated, usually from 46.1 µM), for the others: at the top dose activity, negative = inhibition, hits mostly inhibitors; note: potency is the fitted concentration of half-maximal effect; nearly all actives have a fitted effect of over 65% in size
# COP TGFb inh: validation of TGF-b inhibitors in HepG2 COP promoter reporter; 1,600 compounds, 3% hits; Potency, µM (highest dose often 46.1 µM), for the others: top-dose activity, negative = inhibition, actives largely listed as inhibitors; AID 720537; HepG2 COP-GFP TGF-b reporter, GFP fluorescence, 18 h; cells stimulated by added recombinant TGF-beta; shares compounds with TGFb SMAD3 inh; note: potency is the fitted concentration of half-maximal effect; nearly all actives have a fitted effect of over 70% in size
# An asterisk follows results filed as active; u = inconclusive; x = not tested or not shown. A selection: hits, their analogues and other compounds. The true share with any hit is near 19%. Unless noted, calls come from the whole dose curve; as a rule, active = well fitted curve in the direction sought with a large enough effect; inconclusive = small, poorly fitted or top-dose-only effect, or another doubt; inactive = no such curve, though single readings can be large; an effect the other way counts as inactive or inconclusive.
SMILES,DT40 TDP1 no CPT,TGFb SMAD3 inh,TDP1 block,TDP1 cell CPT,HepG2 tox-1,IL1B secr inh,TGFb CAGA inh,HepG2 tox-2,CCL64 TGFb inh,COP TGFb inh
CCCOc1ccc(-c2c(C(=O)N/N=C/C3CC=CCC3)nnn2-c2nonc2N)cc1 (centres undefined),-5%,-7%,3%,u,-25%,17,x,x,x,x
COc1cccc(N2CCN(C(=O)C3CCN(S(=O)(=O)c4c(C)noc4C)CC3)CC2)c1,u,-1%,-8%,-17%,4%,x,x,x,x,x
CC1CCCC(C)N1C(=O)Cn1cc(/C=C2/C(=O)Nc3ccccc32)c2ccccc21 (centres undefined),21µM*,6.3µM*,8%,18µM*,-17%,-55*,u,-21%,u,2%
CCC1=Nc2cc(C(=O)NCC3CCCO3)ccc2Sc2ccc(Br)cc21 (centres undefined),3.3µM*,11µM*,5%,3.7µM*,-16%,101,18µM*,-1%,u,4%
COc1ccccc1N1CCN(C(=O)c2nn(C)c3c2CS(=O)(=O)c2ccccc2-3)CC1,u,4%,6%,u,1%,2,x,x,x,x
O=C(Nc1ccc(Cl)cc1)Nc1csc([N+](=O)[O-])c1,9.2µM*,4µM*,x,18µM*,-26%,x,6.5µM*,6.5µM*,5.2µM*,76%
COc1ccc2c(c1)c1c(c(=O)n(CCc3ccccc3)c(=O)n1Cc1ccc(Cl)cc1)n2C,-9%,-3%,-3%,1%,2%,x,x,x,x,x
O=C1C(Nc2ccc(O)cc2)=C/C(=N/S(=O)(=O)c2cccs2)c2ccccc21,1.5µM*,1µM*,11%,1.2µM*,1.1µM*,-99*,0.65µM*,1µM*,3.7µM*,1µM*
CC(C)(C)CN1CCN(Cc2nc(-c3ccc(F)cc3)cs2)CC1CCO (centres undefined),21µM*,u,x,16µM*,1%,-20,u,u,-10%,-6%
Cc1ccc(NS(=O)(=O)c2ccc(N3CCN(c4ccc(O)cc4)CC3)c([N+](=O)[O-])c2)c(C)c1,16µM*,14µM*,9%,u,-4%,u,12µM*,u,u,69%
CCCN(CCC)S(=O)(=O)c1cccc(C(=O)N=c2sccn2C)c1,u,-11%,3%,u,-7%,0,x,x,x,x

# High-throughput results from PubChem BioAssay.
